# High-throughput results as filed in PubChem.
# Hits are enriched below; roughly 3.5% of the tested compounds scored in any of these assays.
# MITF inh: blocks human microphthalmia-associated transcription factor | O75030 | AlphaScreen MITF homodimerization, bead proximity signal | inhibition, % at 2.6 µM | hit rate 0.91% among 650,000 | AID 1259374; in the data active = inhibition above about 50%;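 note: 0% = vehicle wells with protein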
# FBW7 act: activators of human E3 ligase FBW7. hit rate 0.13% among 650,000. AID 1259310. AlphaScreen FBW7–phospho-cyclin E peptide binding, activator screen. normalized activity (activation), % at 26.1 µM; in the data active = normalized activity above about 1.9%;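 note: purified mutant Fbw7 with reduced substrate affinity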
# Target sequence (Q969H0 whole entry, looked up): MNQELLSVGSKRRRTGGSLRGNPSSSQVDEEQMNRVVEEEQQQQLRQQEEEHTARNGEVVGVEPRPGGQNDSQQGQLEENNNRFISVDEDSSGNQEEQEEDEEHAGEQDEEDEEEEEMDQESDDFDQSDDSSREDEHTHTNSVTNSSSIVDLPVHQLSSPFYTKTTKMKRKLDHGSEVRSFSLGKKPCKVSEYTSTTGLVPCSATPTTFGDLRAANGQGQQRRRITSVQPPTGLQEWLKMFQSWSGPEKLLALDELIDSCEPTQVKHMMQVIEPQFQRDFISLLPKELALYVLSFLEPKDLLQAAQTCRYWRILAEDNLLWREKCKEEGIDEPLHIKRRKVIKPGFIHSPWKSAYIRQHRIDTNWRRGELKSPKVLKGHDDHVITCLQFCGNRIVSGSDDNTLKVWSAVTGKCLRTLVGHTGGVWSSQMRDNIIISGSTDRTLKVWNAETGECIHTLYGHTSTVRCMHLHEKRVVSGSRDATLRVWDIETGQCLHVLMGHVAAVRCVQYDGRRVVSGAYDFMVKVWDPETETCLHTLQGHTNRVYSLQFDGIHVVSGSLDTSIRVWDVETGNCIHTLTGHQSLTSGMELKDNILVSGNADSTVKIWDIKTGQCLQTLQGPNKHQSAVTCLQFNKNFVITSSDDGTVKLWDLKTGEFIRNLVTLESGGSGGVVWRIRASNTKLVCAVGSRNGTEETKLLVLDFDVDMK
# GPR151 ag: activates the human receptor GPR151 | Q8TDV0 | PathHunter beta-arrestin GPR151 cells, luminescence | activation, % at 11.2 µM | hit rate 1% among 650,000 | AID 1508602; in the data active = activation above about 4.9%;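 note: 0% = median of compound wells and 100% = cells with positive control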
# TEAD-YAP inh: TEAD-YAP interaction inhibition. inhibition, % at 9.12 µM. HEK-TIYL cells, TEAD-Gal4/YAP UAS-luciferase luminescence. hit rate 1.4% among 640,000; in the data active = inhibition above about 32%;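 note: 0% = median of test compound wells and 100% = reference inhibitor wells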
# MITF inh conf: human MITF inhibition, confirmation; shares compounds with MITF inh; inhibition, % at 2.6 µM; AlphaScreen MITF homodimerization, biotin/His-MITF beads; hit rate 16% among 4,700;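 active = inhibition above a cutoff derived from the DMSO control wells, cut at about 28% in these data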;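 note: 0% = MITF dimer wells with DMSO only; inhibitors lower the bead chemiluminescence by keeping MITF from dimerizing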
# AS interf DR: AlphaScreen optical interference, dose response counter-screen. IC50, µM. AlphaScreen optical interference counterscreen, cell-free. hit rate 6% among 480. shares compounds with MITF inh; call rule not given here
# AS interf ctr: AlphaScreen optical interference, counter-screen; shares compounds with MITF inh; LysRS AlphaScreen counterscreen, signal interference, triplicate; inhibition, % at 2.6 µM; hit rate 7.6% among 4,700; AID 1259376;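 active = inhibition above a cutoff derived from the DMSO control wells, cut at about 30% in these data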
# * hit, by the source's call; x = not tested or not shown; ! = not confirmed by another sample.
SMILES,MITF inh,FBW7 act,GPR151 ag,TEAD-YAP inh,MITF inh conf,AS interf ctr,others
CCCCn1c(=S)[nH]c2ccsc2c1=O,-20.8,0.1,-1.6,4.6,x,x,
CCN(CC)C(=O)C1CCCN(Cc2cccc(OC)c2OC)C1 (configuration not stated),10.4,0.0,-0.7,6.4,x,x,
N#C/C(=C\c1nn(CCO)c(N)c1C#N)c1ccc(Cl)cc1Cl,63.3*,0.1,-0.3,-1.6,-6.0,-1.1,
CCCCSc1nnc2c(n1)OC(c1cc(OC)cc(Br)c1OC(C)=O)N(C(C)=O)c1ccccc1-2 (configuration not stated),2.6,0.0,1.2,-10.7,x,x,
CS(=O)(=O)N1CCN(Cc2ccncc2)CC1,78.5*,-0.2,0.6,4.7,-6.0,15.0,
CCOC(=O)N1CCN(c2nc(C)nc3sc(C)cc23)CC1,54.3*,-0.1,-0.4,6.4,4.9,20.8,
COC(=O)c1sc(NC(=O)c2cc(C)oc2C)nc1C,4.4,-0.2,-3.8,-24.0,x,x,
COc1ccc(-c2cc(=O)oc3cc(O)c(Cl)cc23)cc1,-5.3,0.0,0.6,19.9,x,x,
CCOc1ccc(NC(=O)CSc2nc3c(c(=O)n2CC)SC(C)C3)cc1 (configuration not stated),2.8,0.0,-0.7,2.3,x,x,
CCOC(=O)c1c(C)n(-c2ccc(C)cc2)c2ccc(OCC(O)CN3CCN(CCO)CC3)cc12 (configuration not stated),85.8*,-0.2,-0.8,-6.5,16.6,6.1,
O=C(CN1CCC(N2CCCCC2)CC1)c1ccc2c(c1)OCCO2,58.3*,-0.1,2.7,-5.8,11.0,16.1,
COc1cc(C)ccc1OCCOCCN1CCCC(C)C1 (configuration not stated),63.2*,-0.5,1.2,-0.7,-11.3,-6.7,
O=C(O)C1C2CCC(O2)C1C(=O)Nc1ccc2c(c1)OCCO2 (configuration not stated),5.5,0.0,-1.2,8.1,x,x,
CCC(C)N1CCN(CC2CC=CCC2)CC1 (configuration not stated),62.4*,-0.1,0.2,-1.4,16.7,16.7,
CC(Sc1nc2ccccc2o1)C(=O)O (configuration not stated),63.5*,1.5,-1.6,-25.4,3.0,9.9,
COc1ccc(C2C(C(=O)N3CCN(c4ccc(F)cc4)CC3)c3ccccc3C(=O)N2c2ccc(OC)cc2)cc1 (configuration not stated),6.9,0.2,0.3,20.5,x,x,
C=CCc1cccc(C=Nc2ccc3nc[nH]c3c2)c1O,-8.2,-0.5,1.6,5.5,x,x,
O=C(COC(=O)c1ccccc1Cl)Nc1ccccc1N1CCOCC1,-5.1,0.1,0.1,6.2,x,x,
COc1ccc(C(=O)N2CCN(Cc3ccccc3F)CC2)cc1,62.5*,-0.4,-1.0,-0.9,-10.3,-4.5,
COc1ccc(/C=C2\SC(=S)N(CC3CCCO3)C2=O)c(OC)c1 (configuration not stated),10.0,0.0,-0.1,3.7,x,x,
CCN1CCN(CC(=O)N/N=C/c2cc(Br)cs2)CC1,67.8*,0.6,0.3,19.9,-0.9,3.1,
Fc1ccccc1N1CCN(C2CCN(Cc3cccnc3)CC2)CC1,82.1*,-0.1,-0.8,4.9,9.1,7.2,
COc1cccc(CN2CCN(S(=O)(=O)c3ccccc3[N+](=O)[O-])CC2)c1,66.5*,-0.3,0.0,-2.3,9.3,10.8,
COc1cc(CN2CCN(C3CCN(Cc4ccccc4)CC3)CC2)cc(OC)c1O,62.9*,0.2,-1.3,3.2,-6.0,6.8,
COc1ccc(Cc2nnc(N/N=C/c3c(CO)cnc(C)c3O)[nH]c2=O)cc1OC,111.5*,-0.7,-0.2,4.1,107.3*,99.9*,
SMILES,MITF inh,FBW7 act,GPR151 ag,TEAD-YAP inh,MITF inh conf,AS interf ctr,others
O=C(Nc1nnc(-c2ccccc2)o1)c1ccc([N+](=O)[O-])o1,-14.1,0.0,1.4,11.5,x,x,
COc1cc(CN2CCN(Cc3ccccc3C(F)(F)F)CC2)cc(OC)c1OC,72.8*,-0.2,0.6,3.1,6.1,13.1,
Nc1cc2c(S(=O)(=O)O)cc(S(=O)(=O)O)cc2cc1S(=O)(=O)O,51.5*,0.0,-0.2,0.7,35.2*,28.1,AS interf DR=>6.48
O=C(O)c1n[nH]c2c1CCCCCC2,-6.6,-0.1,0.9,-11.0,x,x,
COC(=O)c1ccccc1NC(=O)NNC(=O)c1cc2ccccc2cc1O,8.4,0.3,2.5,0.9,x,x,
COc1ccc(CSc2nnc3sc4ccccc4n23)cc1,4.7,0.0,4.7,-12.6,x,x,
O=C(Cn1cc(C(=O)c2ccco2)c2ccccc21)NCc1cccnc1,67.2*,-0.3,0.3,4.6,62.0*,-4.0,AS interf DR=>6.48
COc1cc(CN2CCN(C/C=C/c3ccccc3)CC2)ccc1O,52.0*,0.2,-0.9,3.1,-0.2,2.9,
CN(c1ccc(C(=O)NCc2ccccn2)cc1)S(=O)(=O)c1ccc(Cl)cc1,58.1*,0.0,0.8,13.2,-14.2,-2.7,
CSc1ccccc1NC(=O)CN(C)C(C)C(=O)NCc1ccc2c(c1)OCO2 (configuration not stated),87.8*,-0.1,3.9,8.9,-3.0,12.9,
COC(=O)c1ccc(/C=N/NC(=O)c2[nH]nc3c2CCc2ccccc2-3)cc1,18.3,0.2,-1.7,-1.2,x,x,
CCOc1ccc(-n2cc(-c3ccccc3)c3c(SC(C)C(C)=O)ncnc32)cc1 (configuration not stated),1.1,0.0,-0.3,12.6,x,x,
CCc1ccc(CN2CCN(S(C)(=O)=O)CC2)cc1,41.1,0.1,0.7,15.9,x,x,
OC(CNCCN1CCOCC1)COc1ccccc1 (configuration not stated),74.7*,0.0,1.1,-5.7,4.0,1.9,
Brc1ccc(CN2CCN(c3ncccn3)CC2)cc1,53.6*,0.0,-0.3,5.4,0.8,2.9,
CC1CC(C)CN(C(=O)c2cnc(N3CCN(c4ccccn4)CC3)c3ccccc23)C1 (configuration not stated),8.1,0.6,-0.3,22.9,x,x,
O=C(NCCC1=CCCCC1)C1CCCN1c1nnc(N2CCCC2=O)s1 (configuration not stated),3.7,0.0,-1.3,-3.4,x,x,
CCCCOc1ccc(C2NC(=S)NC(C)=C2C(=O)OCCOC)cc1OC (configuration not stated),14.6,-0.4,3.7,-11.4,x,x,
CN(C)/C=C/C=C/C(=O)C1CCC/C(=C\C=C\N(C)C)C1=O (configuration not stated),70.4*,-0.2,1.3,8.7,62.7*,-0.7,AS interf DR=>6.48
O=c1c2cc(Cl)ccc2[nH]c(=S)n1C1CCCCC1,8.4,0.1,0.6,2.5,x,x,
O=[N+]([O-])c1ccc(-c2noc(-c3ccc(Br)cc3)n2)cc1,-9.2,0.0,-0.9,-8.8,x,x,
CCOC(=O)c1c(Cl)nc(Cl)c(Cl)c1Nc1cccc(C)c1,-3.7,-0.1,0.9,24.8,x,x,
O=C(C1c2ccccc2Oc2ccccc21)N1CCCC(c2nc(-c3cccnc3)n[nH]2)C1 (configuration not stated),61.6*,-0.1,0.1,-1.3,6.6,13.8,
COC1OC(=O)C(Cl)=C1Nc1cc(C)ccc1C (configuration not stated),-0.7,-0.1,2.5,-2.0,x,x,
CCOC(=O)c1sc(NC(=O)C(C)Sc2nnc(CNC(=O)c3cccs3)n2-c2cc(C)ccc2C)c(C(=O)OCC)c1C (configuration not stated),1.9,-0.1,0.2,12.3,x,x,
COc1ccc(CN2CCCC(C(=O)N3CCCC3)C2)c(OC)c1OC (configuration not stated),93.2*,0.0,-0.3,13.5,-14.9,-11.9,
CN1CCCN(Cc2ccc3c(c2)OCO3)CC1,52.1*,-0.1,3.0,-4.0,2.1,0.6,
